# TEAD-YAP block = TEAD-YAP interaction inhibition. HEK-TIYL cells, TEAD-Gal4/YAP UAS-luciferase luminescence. inhibition, % at 9.12 µM. hit rate 1.4% among 640,000. AID 1259422; in the data active means inhibition above about 32%;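 further: 0% = median of test compound wells and 100% = reference inhibitor wells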
# FBW7 act = human FBW7 E3 ligase activation, primary screen. Q969H0. AlphaScreen FBW7–phospho-cyclin E peptide binding, activator screen. normalized activity (activation), % at 26.1 µM. hit rate 0.13% among 650,000. AID 1259310; in the data active means normalized activity above about 1.9%;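 further: purified mutant Fbw7 with reduced substrate affinity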
# MITF primary = blocks human microphthalmia-associated transcription factor. AlphaScreen MITF homodimerization, bead proximity signal. O75030. inhibition, % at 2.6 µM. hit rate 0.91% among 650,000; in the data active means inhibition above about 50%;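 further: 0% = vehicle wells with protein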
# GPR151 ag = activators of human GPR151; Q8TDV0; PathHunter beta-arrestin GPR151 cells, luminescence; activation, % at 11.2 µM; hit rate 1% among 650,000; in the data active means activation above about 4.9%;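 further: 0% = median of compound wells and 100% = cells with positive control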
# GPR151 confirm = confirmation of human GPR151 activators | shares compounds with GPR151 ag | GPR151 PathHunter beta-arrestin cells, luminescence, 90 min; % of EA-reagent control over plate median | activation, % at 11.2 µM | 6,700 tested, under 10 active | AID 1508609;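 active means mean percent activation across replicates above the confirmation screen cutoff of 4.91%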
# GPR119 counter = activates human GPR119 in a GPR151 counter-screen; activation, % at 11.2 µM; GPR119 PathHunter beta-arrestin cells, luminescence, 90 min; 0 = compound-well median, 100 = enzyme-acceptor control; hit rate 0.3% among 6,700; shares compounds with GPR151 ag;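 active means mean percent activation in the counterscreen above 29.09%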;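 further: counterscreen on off-target GPR119 to flag nonselective hits from the GPR151 activator screen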
# Target sequence (Q8TDV5 whole entry, looked up): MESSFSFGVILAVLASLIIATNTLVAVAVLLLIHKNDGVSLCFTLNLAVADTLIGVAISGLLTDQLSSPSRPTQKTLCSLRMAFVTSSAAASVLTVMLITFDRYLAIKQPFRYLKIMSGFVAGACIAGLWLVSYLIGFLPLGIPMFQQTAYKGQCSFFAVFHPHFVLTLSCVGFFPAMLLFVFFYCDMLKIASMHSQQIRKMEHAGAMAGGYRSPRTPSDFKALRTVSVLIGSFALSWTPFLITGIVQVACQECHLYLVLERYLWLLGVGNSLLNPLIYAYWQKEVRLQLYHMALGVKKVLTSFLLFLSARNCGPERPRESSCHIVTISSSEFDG
# An asterisk follows results filed as active; x = no result given; ! = repeats disagree. Shown are actives, neighbours in structure and some others; about 3.5% of the full set was active somewhere.
SMILES,TEAD-YAP block,FBW7 act,MITF primary,GPR151 ag,GPR151 confirm,GPR119 counter
O=C(O)c1cc(-c2cccnc2)nc2ccc(Br)cc12,2,1,7,-1,x,x
Cc1nn(C)c(C)c1-c1ccc2nc(C(C)C)[nH]c(=O)c2c1,3,0,-10,5.6*,-1,1
Cc1ccc(N2C(=O)CC(Sc3nc(-c4ccccc4)ccc3C#N)C2=O)cc1 (configuration not stated),-19,0,10,1,x,x
N#Cc1ccccc1S(=O)(=O)N1CCN(C(=O)COc2ccccc2F)CC1,2,0,-3,0,x,x
CCc1cc2c(SCC(=O)c3cccs3)ncnc2s1,-15,0,8,5.1*,-1,-13
Cc1ccc(/C=C2\SC(=S)N(C)C2=O)o1,12,0,6,2,x,x
Nc1c(C(=O)Nc2ccc3c(c2)OCCO3)sc2nc(-c3cccs3)ccc12,11,0,-6,6.3*,-1,-2
COC(=O)C1=C(C)N(C)C(C)=C(C(=O)OC)C1c1ccc(F)c(Br)c1,4,0,3,5.2*,0,5
Cn1cc(/C=N/NC(=O)CNc2ccc3ccccc3c2)c2ccccc21,-2,0,5,-1,x,x
COc1cccc(NC(=O)c2cc(=O)c3ccccc3o2)c1,-40,0,1,4.9*,0,1
COc1ccccc1N1CCN(CCCCCCN)CC1,7,0,6,0,x,x
O=C(Nc1ccc(N2CCOCC2)cc1)C1CCN(c2ccc(Cl)nn2)CC1,9,0,9,6.0*,0,5
O=C(NCCCc1ccccc1)C1CCN(C(=O)N2CCOc3ccccc32)CC1,1,0,7,6.1*,1,-7
N#Cc1ccccc1OCC(=O)Nc1ccc2ccccc2c1,-62,0,3,0,x,x
COc1cc(Nc2nc(Nc3ccncc3)nc3c2ncn3C2CCCCC2)cc(OC)c1OC,5,0,3,6.1*,0,0
Cc1cnc(Nc2ccc3ncccc3c2)nc1NCCN(C(C)C)C(C)C,4,0,-4,5.4*,1,3
COc1ccccc1Nc1nc(Cl)ccc1[N+](=O)[O-],-9,0,1,5.0*,0,2
CC1=CC2=NC(=O)/C(=C\c3ccc(-c4ccccc4Cl)o3)C(=N)N2O1,3,0,8,1,x,x
O=C(Cn1cc([N+](=O)[O-])cn1)n1cccn1,-4,0,-6,5.5*,-1,-11
CCOc1ccc(CN2CCC(C(=O)NC(C)(C)C)CC2)cc1,1,0,19,1,x,x
COc1ccc(-c2nnc(NC(=O)c3ccccc3C)s2)c(OC)c1,1,0,7,5.8*,1,0
O=C(NCc1cc2ccccc2o1)c1ccco1,-14,1,17,-1,x,x
Cc1nnc(N/N=C/c2cc(C)n(-c3ccc(F)cc3)c2C)n1N,10,0,0,6.3*,-1,-14
O=C(CN1CCN(C(=O)c2ccco2)CC1)NN(Cc1ccccc1)c1ccccc1,3,0,34,5.4*,0,-6
CN(C)CCCOC(=O)c1ccc(F)cc1,6,0,-3,3,x,x
CC1CCCCN1CCCNC(=O)c1ccc2nc(N3CCOCC3)sc2c1 (configuration not stated),-1,1,5,0,x,x
Nc1ccc(-c2nc3ccc(N)cc3[nH]2)cc1,-17,0,-13,-5,x,x

# Screening data: PubChem BioAssay, The Scripps Research Institute Molecular Screening Center
